Assay outcomes: PubChem BioAssay, National Center for Advancing Translational Sciences (NCATS)
This is one part of a sample in which hits are shown more often than they occur.
PNC inhibitor – High Content Assay for Compounds that inhibit the Assembly of the Perinucleolar Compartment | activity change (PNC), negative = inhibition, % at 10 µM | actives 3.1% (n = 140,000) | PC3M PTB-GFP, PNC prevalence imaging, 16 h; hits give low values;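 active = readout at or below -70, meaning at least 70% loss of cells showing the perinucleolar compartment, a nuclear body marking cancer cells; inconclusive = readout between -30 and a set limit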
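Read-out is percentage of cells bearing a perinucleolar compartment, from automated 20x imaging of fixed, Hoechst-stained PC3M PTB-GFP cells. Cells were seeded 4 h, then exposed 16 h to compound (23 nl of library stock) in duplicate plates.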
Lamin A splicing – qHTS Assay for Modulators of Lamin A Splicing | HeLa LMNA splicing GFP/RFP minigene ratio, 48 h | Potency, µM (highest dose often 46.1 µM), actives largely listed as inhibitors | actives 0.01% (n = 200,000) | AID 1487, 2009; active = well fitted inhibition curve with a large enough effect in the signal ratio, with a control signal flat, not every such curve was filed as active; inconclusive = small, poorly fitted or top-dose-only effect, or effect the other way, or a change in a side signal; the % refers to the signal ratio
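S3 HeLa cells stably expressing lamin A-EGFP splicing minigene plus DsRed2, 600 cells/well, 48 h compound exposure at 37C. Laser-scanning cytometry; analysed as GFP (500-530 nm)/RFP (575-640 nm) total intensity ratio; 0.5% DMSO vehicle.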
IMPase cell inh – qHTS Assay for Identifying the Cell-Membrane Permeable IMPase Inhibitors; CHO-M1 cells, IP1 accumulation, HTRF TR-FRET ratio; 120,000 tested, under 10 active; inhibition (IP1 accumulation), % at 46.1 µM; active = well fitted curve in the direction sought with a large enough effect in the signal ratio, not every such curve was filed as active; inconclusive = small, poorly fitted or top-dose-only effect, or a change in a side signal; inactive = no such curve, though single readings can be large or run the other way; the % refers to the signal ratio;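 note: cells stimulated with carbachol in lithium chloride buffer; higher means more IMPase inhibition seen as more IP1 and lower FRET ratio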
Target sequence (P97697 whole entry, looked up): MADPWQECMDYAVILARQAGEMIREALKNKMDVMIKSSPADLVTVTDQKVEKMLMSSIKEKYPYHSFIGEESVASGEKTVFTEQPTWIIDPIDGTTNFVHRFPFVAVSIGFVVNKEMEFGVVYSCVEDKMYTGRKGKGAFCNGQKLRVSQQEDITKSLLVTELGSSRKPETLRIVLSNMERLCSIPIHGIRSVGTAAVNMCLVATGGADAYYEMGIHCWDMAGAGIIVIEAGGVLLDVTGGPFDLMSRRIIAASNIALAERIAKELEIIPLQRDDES
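Carbachol-driven Gq signalling in CHO-M1 cells (2000/well) generates IP1. Compounds that block IMPase raise IP1 and so reduce the FRET signal from Eu-anti-IP1 and d2-IP1 after a 10 min room-temperature lysis.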
Each line names hits and unclear results; the compound was inactive in the other large screens.

CCOCCCNC(=O)Cn1ncc2c(=O)oc3ccccc3c21	IMPase cell inh inconclusive
Fc1ccccc1CSc1ncn[nH]1	PNC inhibitor -100
COC(=O)COc1cccc(NS(=O)(=O)c2ccc(NC(C)=O)cc2)c1	PNC inhibitor -87.9
CCCC(CCC)C(=O)Nc1cccc(-c2cn3cccnc3n2)c1	none (no result: PNC inhibitor, IMPase cell inh)
CCc1ccc(NC(=O)c2sc(-n3nc(C)c(Cc4ccc(OC)cc4)c3C)nc2C)cc1	none (no result: PNC inhibitor, IMPase cell inh)
COc1ccccc1C(=O)Nc1ccc(C2=NNC(=O)CC2C)cc1 (stereo not given)	PNC inhibitor -114 (no result: IMPase cell inh)
O=C(Cc1ccccc1)Nc1ccccc1CO	none
O=C(CCc1ccccc1)NC1CC(=O)N(c2cccc(F)c2)C1 (stereo not given)	none (no result: PNC inhibitor, IMPase cell inh)
CCCNS(=O)(=O)c1ccc(OCC(=O)OC)cc1	none
Cc1cccc(CN2C(=O)c3ccccc3Sc3ccc(C(=O)NCc4cccs4)cc32)c1	none (no result: PNC inhibitor, IMPase cell inh)
Cc1nnc(SCC(=O)NNC(=O)c2ccccc2)n1-c1ccccc1	PNC inhibitor -84.0 (no result: IMPase cell inh)
Cc1nc(N2CCOCC2)c2c(C(=O)Nc3cccc(C(F)(F)F)c3)c(C)oc2n1	none (no result: PNC inhibitor, IMPase cell inh)
CCOC(=O)c1ccc(NS(=O)(=O)c2cc3c(cc2C)n(C)c(=O)c(=O)n3C)cc1	none (no result: PNC inhibitor, IMPase cell inh)
O=C(Cn1ncc2c(=O)oc3ccccc3c21)NCC1CCCO1 (stereo not given)	PNC inhibitor -119
O=C(Cc1ccc(Cl)cc1)Nc1ccccc1CO	PNC inhibitor -87
COc1cccc2sc(NC(=O)CS(=O)(=O)c3ccc(C)cc3)nc12	none (no result: PNC inhibitor, IMPase cell inh)
COc1ccc(C)cc1NC(=O)CN(c1ccc(F)cc1)S(C)(=O)=O	PNC inhibitor -94.1
CCCN1CCN(c2cc3c(cc2F)c(=O)c(S(=O)(=O)c2ccc(Cl)cc2)cn3C)CC1	none (no result: PNC inhibitor, IMPase cell inh)
COc1ccc(-c2cc(C(=O)NNC3=NCCC3)c3c(C)nn(-c4ccccc4)c3n2)cc1	none (no result: PNC inhibitor, IMPase cell inh)
CCOc1c(C)cc2[nH]c(CCC(=O)O)nc2c1C	PNC inhibitor -118.8, IMPase cell inh inconclusive
S=C1NNC2(NN1)C1CC3CC(C1)CC2C3	PNC inhibitor -100
Cn1cccc1C(=O)NC(=O)CSc1cccc[n+]1[O-]	PNC inhibitor -95
CCOC(=O)c1cccc(NC(=O)c2cc(CN3CCOCC3)on2)c1	none (no result: PNC inhibitor, IMPase cell inh)
Fc1ccc([C@@H]2Nc3ccccc3[C@@H]3C=CC[C@@H]32)cc1	none (no result: PNC inhibitor, Lamin A splicing)
COc1ccccc1OCc1nc(-c2cccc(C)c2)no1	none (no result: PNC inhibitor, Lamin A splicing)
CC(C)OC(=O)c1ccc(NC(=O)CSc2nc(-c3cccs3)cc(C(F)(F)F)n2)cc1	none (no result: PNC inhibitor, Lamin A splicing)
O=S(=O)(c1cccs1)N1CCCc2ccccc21	PNC inhibitor inconclusive
NC(=O)c1cccnc1Oc1cccc(Cl)c1	PNC inhibitor inconclusive
Cc1ccc(Nc2c(-c3ccc(N4CCOCC4)cc3)nc3ncccn23)cc1C	PNC inhibitor -102
O=C(NCc1ccc2c(c1)CCN2C(=O)c1ccncc1)c1ccc(Cl)cc1	none (no result: PNC inhibitor, IMPase cell inh)
CCN(CCCNC(=O)c1c(C)cc(=O)oc1C)c1ccccc1	PNC inhibitor inconclusive
O=C(Nc1cccnc1)c1cnc2ccccc2n1	PNC inhibitor -87.7
CN(C)c1ccc(Nc2ncnc3sc4c(c23)CCCC4)cc1	none (no result: PNC inhibitor, IMPase cell inh)
Cc1ccc(S(=O)(=O)NNC(=O)C2CCN(Cc3ccccc3)CC2)cc1	PNC inhibitor -100.0
CCOC(=O)N1CCN(C(=O)C(=O)NN)CC1	none (no result: PNC inhibitor, IMPase cell inh)
Cc1ccc(CNC(=O)c2cc(-c3ccc(Cl)cc3)on2)cc1	none (no result: PNC inhibitor, IMPase cell inh)
CCN(CC)S(=O)(=O)c1ccc2c(c1)N(CC(=O)NCc1ccccc1)C(=O)C1CCCCN21 (stereo not given)	none (no result: PNC inhibitor, IMPase cell inh)
N#CC1=C(SCC(=O)c2ccccc2)NC2=C(C(=O)CCC2)C1c1ccco1 (stereo not given)	PNC inhibitor -89
COC(=O)c1ccc(OCC2c3cc(OC)c(OC)cc3CCN2C(=O)C(C)C)cc1 (stereo not given)	none (no result: PNC inhibitor, IMPase cell inh)
Cc1ccc(C(=O)CSC2=C(C#N)C(c3ccco3)C3=C(CCCC3=O)N2)cc1 (stereo not given)	none
O=C(CCN1C(=O)C2CC=C(Cl)CC2C1=O)NCc1ccco1 (stereo not given)	none
COc1c2ccoc2nc2c(OC)c(OC[C@H](O)C(C)(C)O)ccc12	Lamin A splicing inconclusive (no result: PNC inhibitor)
